Only some compounds are listed: those with a hit (about 9.3% of all), similar ones and a draw of the others.
NPC1 prom act – activators of NPC1 promoter | Potency, µM (titrated, usually from 9.22 µM), for the others: top-dose activation, most hits filed as activators | AID 485313 | actives 2.4% (n = 320,000) | Huh7 NPC1 promoter luciferase reporter, 24 h; also: % of control where 0% means no effect; nearly all actives have a fitted effect of over 60% in size
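Stable NPC1-promoter luciferase Huh7 line; cpd (DMSO) 24 h, 37 °C, 5% CO2; Amplite luciferase reagent 10 min RT; luminescence readout. qHTS format.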
Rab9 promoter act – activates the Rab9 promoter; AID 485297; actives 2.8% (n = 320,000); Potency, µM (series often up to 9.22 µM), without a hit: at the top dose activation, negative = inhibition, most hits filed as activators; Huh7 Rab9 promoter-luciferase reporter, luminescence, 24 h; also: % of control where 0% means no effect; nearly all actives have a fitted effect of over 60% in size
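Rab9 promoter-driven luciferase in stably transfected Huh7 cells; 1500 cells/well rested 2 h, exposed to compound in DMSO for 24 h at 37 °C, 5% CO2. Luminescence read 10 min after adding luciferase reagent at ambient temperature.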
ELG1 genotox – induces genotoxicity in HEK293T cells with luciferase-tagged ELG1; AID 504466; Potency, µM (series often up to 46 µM), for inactives: at the top dose activity change, positive = activation, usual class: activators; actives 1.3% (n = 330,000); HEK293T ELG1-luciferase reporter, luminescence, 16 h; also: % of control where 0% means no effect; nearly all actives have a fitted effect of over 60% in size
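Quantitative HTS format in 1536-well plates. HEK293T ELG1-luciferase reporter cells receive test compound and are incubated 16 hr at 37 °C, 5% CO2; ONE-Glo added, 30 min room temperature, then luminescence read.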
FLuc modulator – firefly luciferase modulation, counter-screen for miR-21 project; P08659; purified FLuc, Km substrates, luminescence inhibition; Potency, µM (series often up to 57.5 µM), for the others: at the highest dose activity change, negative = inhibition, usual class: inhibitors; actives 6.9% (n = 360,000); AID 588342;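 also: plate controls were vehicle for no effect and reference inhibitor for full effect; nearly all actives have a fitted effect of over 55% in size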
Target sequence (P08659 whole entry, looked up): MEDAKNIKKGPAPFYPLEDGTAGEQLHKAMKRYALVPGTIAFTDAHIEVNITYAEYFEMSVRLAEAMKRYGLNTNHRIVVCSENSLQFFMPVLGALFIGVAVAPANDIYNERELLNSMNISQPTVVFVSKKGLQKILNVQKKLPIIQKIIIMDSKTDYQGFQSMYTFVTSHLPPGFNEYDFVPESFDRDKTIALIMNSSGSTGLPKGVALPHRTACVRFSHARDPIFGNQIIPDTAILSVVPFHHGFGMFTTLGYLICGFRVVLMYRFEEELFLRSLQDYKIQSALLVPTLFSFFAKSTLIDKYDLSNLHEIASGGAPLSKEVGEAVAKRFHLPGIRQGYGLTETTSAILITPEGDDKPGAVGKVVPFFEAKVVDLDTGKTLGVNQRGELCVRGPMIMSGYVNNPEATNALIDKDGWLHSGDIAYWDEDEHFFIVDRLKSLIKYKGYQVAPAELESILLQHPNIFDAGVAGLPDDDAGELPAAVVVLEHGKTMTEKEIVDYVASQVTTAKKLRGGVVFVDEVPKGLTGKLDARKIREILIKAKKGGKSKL
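Purified P. pyralis luciferase, 10 nM final, with Km-level 10 uM D-luciferin and 10 uM ATP in 50 mM Tris acetate pH 7.5, 10 mM Mg acetate, 0.01% Tween-20, 0.05% BSA; 6-point qHTS titration about 60 µM downward; luminescence read.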
ELG1 DNA repair – ELG1-dependent DNA repair inhibition. HEK293T ELG1-luciferase reporter, luminescence, 16 h; DNA damage induced by 5-fluorouridine. Potency, µM (doses to about 46.1 µM), without a hit: top-dose activity change, negative = inhibition, most hits filed as inhibitors. actives 2.3% (n = 330,000). AID 504467; also: % is scaled to controls: 0 for no effect and ±100 for the full control effect; nearly all actives have a fitted effect of over 55% in size
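DMSO vehicle served as the neutral condition. Each well held 2,000 cells given 5-fluorouridine plus compound; after 16 hr at 37 °C/5% CO2, ONE-Glo was added and luciferase measured 30 min later.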
SMN2 splice up – enhancers of SMN2 splice variant expression | HEK293 SMN2-luciferase splicing reporter, luminescence, 30-36 h | Potency, µM (top dose mostly 46.1 µM), inactives show top-dose activity change, positive = activation, actives largely listed as activators | actives 2.8% (n = 210,000) | AID 1458; also: % of control where 0% means no effect; nearly all actives have a fitted effect of over 55% in size
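HEK293 cells carry an SMN2 minigene-luciferase reporter in which exon 7 inclusion puts luciferase in frame. Cells were seeded at 2000 cells/well, attached for 10-12 hours, then exposed to compounds for 30-36 hours at 37C before ONE-Glo luminescence.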
An asterisk follows results filed as active; ? = inconclusive; . = not tested or not shown. Calls follow the shape of the dose curve; as a rule, active = well fitted curve in the direction sought with a large enough effect; inconclusive = small, poorly fitted or top-dose-only effect, or another doubt; inactive = no such curve, though single readings can be large; an effect the other way counts as inactive or inconclusive. Potency is read from the fitted curve at half-maximal effect.

SMILES | NPC1 prom act | Rab9 promoter act | ELG1 genotox | FLuc modulator | ELG1 DNA repair | SMN2 splice up
Cc1cc2n(n1)C(c1ccc(N(C)C)cc1)Nc1ccccc1-2 (centres undefined) | -2% | -7% | 16% | 30µM* | ? | 1%
O=C(Nc1ccc(O)c(-c2nc3ccccc3o2)c1)c1ccco1 | . | . | . | 0% | . | 8%
Cn1nc(/C=C/c2ccccc2)ccc1=O | 16% | 3.2µM* | ? | ? | ? | 13µM*
COc1ccc(OCCC(=O)N2CCOCC2)cc1 | 5% | 0% | 3% | 0% | ? | 11%
Cn1nc(C(=O)Nc2nc3ccccc3[nH]2)ccc1=O | ? | 2.2µM* | 18% | 17µM* | ? | 13µM*
CSCCC(NC(=O)c1ccco1)C(=O)NCC(c1ccccc1)N(C)C (centres undefined) | 0% | -2% | 2% | -9% | ? | .
N#Cc1c(NC(=O)c2ccc(-c3ccccc3[N+](=O)[O-])o2)sc2c1CCCC2 | -2% | 14% | 1% | 11µM* | ? | -30%
O=C(c1cc(-c2ccccc2)on1)N1CCCC1 | 0.79µM* | 0.89µM* | 1.6µM* | 9.5µM* | ? | 11µM*
CCOC(=O)c1c(C)[nH]c(C(=O)Cn2c(=O)c3c(ncn3CC)n(Cc3ccccc3)c2=O)c1C | -4% | 3% | -2% | 1% | 21µM* | 26%
CC1Cc2ccccc2N1S(=O)(=O)c1cccc(C(=O)NCCCO)c1 (centres undefined) | -14% | -2% | -5% | 2% | -3% | -22%
COc1cc(CNC(=O)c2cc(C(=O)NCc3cc(OC)cc(OC)c3)n(C)n2)cc(OC)c1 | -2% | -2% | 1% | 1% | 21µM* | .
COc1ccc(-c2nc3ncccn3c2Nc2ccc3c(c2)OCCO3)cc1 | . | . | . | -16% | . | -7%
CCOc1cccc(-c2nc3ccccc3c(=O)o2)c1 | . | . | . | 5.4µM* | . | ?
Cc1nn2c(c1-c1ccc(Cl)cc1)N=C(c1ccco1)CC2c1ccccc1 (centres undefined) | -1% | 5% | -10% | -4% | ? | -33%
CCOC(=O)c1cc(-c2ccc(F)cc2)n(CC(=O)NC2CCCCCC2)c1C | . | . | . | -5% | . | .
COc1ccc(C2Nc3cccc4cccc(c34)N2)cc1 | 13% | -2% | 2% | ? | 11% | -4%
Cc1ccc(/C=C/C(=O)c2ccccc(=O)c2O)cc1C | 13% | -1% | ? | ? | 21µM* | -101%
CC(=O)N1CCN(C(=O)c2ccc(NS(=O)(=O)c3ccc4c(c3)OCCO4)cc2)CC1 | -1% | 1% | -1% | 3% | -4% | .
COc1ccc(C2=NN(c3ccccc3)C(=O)/C2=C\c2ccc(O)c(OC)c2)cc1 | 6% | 13% | 10% | ? | 4% | 7%
CCOC(=O)N1CCN(C(=O)CSCC(=O)Nc2nc(-c3ccc4c(c3)OCO4)cs2)CC1 | ? | ? | 5% | ? | ? | .
CCN(CCNC(=O)C1CCCN(Cc2nc(-c3ccc(OC)cc3)oc2C)C1)c1ccccc1 (centres undefined) | 5% | 2% | -12% | 1% | ? | -33%
O=C(CSc1nnc(NC(=O)c2ccc(F)cc2)s1)NCc1ccco1 | 1.6µM* | 3.5µM* | ? | 1.9µM* | ? | .
CCc1cc[n+](C2=C([O-])c3ccccc3C(=O)/C2=N\S(=O)(=O)c2cccs2)cc1 | -9% | -21% | -18% | ? | 16µM* | .
CN(c1ccccc1)S(=O)(=O)c1ccc(Cl)c(C(=O)Nc2ccc(-c3nc4ccccc4[nH]3)cc2)c1 | -5% | -12% | -10% | 1% | ? | -43%
Cc1c2cnn(CC(=O)NC3CCCC3)c(=O)c2c(C)n1Cc1ccccc1 | ? | ? | ? | 24µM* | ? | .
SMILES | NPC1 prom act | Rab9 promoter act | ELG1 genotox | FLuc modulator | ELG1 DNA repair | SMN2 splice up
COc1ccc(CN(C(=O)CSc2nnc(-c3c[nH]c4ccccc34)o2)c2ccc(F)cc2)cc1OC | 0% | -1% | -11% | ? | 5.2µM* | -94%
COc1cc(/C=C/C2=NC(=O)C(C)(C)O2)ccc1O | 12% | 4% | -3% | 4% | 26µM* | 5%
CN(C)c1ccc(NC(=O)Cn2cc(S(=O)(=O)Cc3ccccc3Cl)c3ccccc32)cc1 | . | . | . | 9.5µM* | . | .
COc1ccc(C(=O)N/N=c2\oc3ccccc3cc2C(=O)NCc2ccccc2)cc1 | 0% | 0% | 4% | 0% | 10µM* | -7%
O=[N+]([O-])c1ccccc1-c1cc(-c2ccccc2O)n[nH]1 | 14% | ? | ? | 8.5µM* | ? | 3.5µM*
O=C1/C(=C\Nc2ccc(Cl)cc2)CCN1c1ncccn1 | 2µM* | 0.89µM* | ? | 4.8µM* | ? | 20µM*
CCCC(=O)c1ccc(N2CCCC2)c(F)c1 | 28% | ? | ? | 15µM* | ? | 20%
Cc1nc2ccc(NC(=O)Cc3ccccc3F)cc2s1 | 2.8µM* | ? | 8.2µM* | 6.7µM* | ? | 11µM*
Cc1cc(C)cc(OCC(=O)OCC(=O)Nc2cc(S(=O)(=O)N3CCOCC3)ccc2C)c1 | -1% | 1% | -3% | 2% | 9% | .
COc1ccc(NC(=S)Nc2cc(-c3ccccc3)[nH]n2)cc1Cl | -4% | -3% | -4% | ? | ? | 11%
COc1ccc(OC)c(NC(=O)N2CCN(Cc3nc4ccc(C)cc4o3)CC2)c1 | . | . | . | -2% | . | .
O=C(Nc1ccc2c(c1)OCCO2)c1ccc(Cl)c([N+](=O)[O-])c1 | -3% | -1% | ? | ? | ? | 18µM*
COC(=O)c1cc(S(=O)(=O)N2CCC(C)CC2)cn1C | 3% | -4% | 1% | -2% | 20% | .
COc1ccc(CC(=O)O/N=C(\N)c2ccncc2)cc1 | 1% | -4% | -2% | -17% | 1% | .
O=C(COC(=O)CC1CC2CCC1C2)NCc1ccc(F)cc1 (centres undefined) | . | . | 1% | . | ? | .
CC1CC(C)CN(C(=O)CCC(=O)Nc2nnc(C(C)C)s2)C1 (centres undefined) | -5% | 4% | 2% | 0% | 22% | .
Fc1ccccc1Nc1ncnc2c1nc1n2CCCCC1 | . | . | . | 12µM* | . | .
O=C(c1ccc2ccccc2c1)N1CCN(Cc2ccccc2)CC1 | ? | 22% | 8% | 21µM* | ? | .
CC(Oc1ccc(Br)cc1Cl)C(=O)Nc1ccncc1 (centres undefined) | -9% | -3% | -7% | -3% | ? | .
Cc1cc(C(=O)OCC(=O)Nc2c(F)cccc2F)c(C)n1-c1ccccc1 | 24% | 25% | 16% | 11µM* | -19% | -6%
Cc1cc(Cl)c(S(=O)(=O)N2CCN(c3ccccn3)CC2)cc1OCC(=O)NC1CCCCC1 | -11% | -21% | -7% | -1% | 21µM* | .
CCOC(=O)c1cccc(NS(=O)(=O)c2cc(Br)cc3c2N(C(=O)C2CC2)CC3)c1 | . | . | . | ? | . | -75%
COc1ccc(CCNC(=O)c2cccc(NS(=O)(=O)c3ccccc3F)c2)cc1OC | -4% | 0% | -9% | -1% | 2% | .

Bioassay records from PubChem BioAssay.
